A short description of this experiment: inhibitors of HIV fusion peptide binding, primary screen, biochemical, uHTS, fluorescence dequenching (AID 1986). The conditions noted are these: cell-free peptide binding, 30 min, stronger effect = higher value.
Setting [1] is: measured here: repeat confirmation average inhibition, at 18.6 µM.

In all, about 290,000 compounds went through this assay and about 890 (0.31%) were called active. Rule as the data show it: active = inhibition mostly above about 52% (no sharp cut-off); inactive = mostly below about 76%. For the sample, actives were picked, then their nearest neighbours and some compounds at random.

For the molecule `CCn1cc(C=C2C(=O)N(C)C(=O)N(C)C2=O)c2ccccc21`, for the setting “at 20 µM”, the inhibition is 6.6% (inactive). As for `CCn1nc(-c2ccccc2)nc2c(=O)n(C)c(=O)nc1-2`, the inhibition is 80.2% (active) (at 20 µM) and 60.9% under setting [1]. Regarding `COc1ccc(-c2nc3ccc(C(=O)N4CCC5(CC4)OCCO5)cc3nc2-c2ccc(OC)cc2)cc1`, under “at 20 µM”, the inhibition was -1.1% (inactive).

Take `COCCCNC(=O)Cn1cc(/C=C2\C(=O)NC(=O)N(c3ccccc3F)C2=O)c2ccccc21`: the inhibition (at 20 µM) is 159% (inactive). Still for that read-out and setting: the value for `CCCCCC(=O)N[C@@H](c1ccccc1)[C@@H](O)C(=O)O[C@H]1C[C@@]2(O)[C@@H](OC(=O)c3ccccc3)C3[C@](C)(C(=O)[C@H](O)C(=C1C)C2(C)C)[C@@H](OC1OCC(O)C(O)C1O)C[C@H]1OC[C@@]31OC(C)=O` (some centres undefined) was 0% (inactive); that for `CN1C(=O)C(=Cc2cn(CC(=O)N3CCCC3)c3ccccc23)C(=O)N(C)C1=O` was 9.1% (inactive); that for `CCOC(=O)C1CCN(C(C)C(=O)c2c(C)[nH]c3cc(C)ccc23)CC1` (centres undefined) was 8.4% (inactive). The same measure, in the same setting: the value for `O=C(COc1ccccc1)c1cn(Cc2ccccc2)c2ccccc12` was 80.8% (active). As for `NC(=O)c1cn(C2CCCCC2)c2ccccc2c1=O`, the inhibition (at 20 µM) was -1.7% (inactive). `O=C(O)c1cccc2c1NC(C(=O)O)C1CC(Sc3ccccc3[N+](=O)[O-])C(Cl)C21` (centres undefined): the inhibition (at 20 µM) was 63.2% (active). As to `Cc1cc(/C=C2\C(=O)NC(=O)N(Cc3ccccc3)C2=O)c(C)n1-c1ccc(Cl)c(C(=O)O)c1`, the inhibition (at 20 µM) was 52.5% (active). In the case of `CCOC(=O)C1(c2ccccc2)CCN(CCC(=O)Nc2ccccc2OC)CC1`, for the setting “at 20 µM”, the inhibition is 1.8% (inactive). For `CC(C)n1c(=O)c(C=Nc2ccc(Cl)cc2)c(O)n(Cc2ccco2)c1=O`, the inhibition by setting is: (at 20 µM) 52.7% (inactive); under setting [1], 4.1%. Turning to `Cc1cc(/C=C2\C(=O)NC(=O)N(Cc3ccccc3Cl)C2=O)c(C)n1-c1ccc(C(=O)O)cc1`, the inhibition runs as follows: (at 20 µM) 67.8% (inactive); under setting [1], 40.6%. Consider `Cc1ccc2c(c1Cl)NC(C(=O)O)C1CC(Sc3ccccc3[N+](=O)[O-])C(Cl)C21` (centres undefined), for which the inhibition reads like this: (at 20 µM) 63% (inactive); under setting [1], 28%. Turning to `CCOC(=O)c1cc(CC)sc1/N=C/C1C(=O)NC(=S)NC1=O`, the inhibition (at 20 µM) is 30.8% (inactive). The same measure, in the same setting: the value for `CCn1nc(/C=C/c2ccccc2)nc2c(=O)n(C)c(=O)nc1-2` was 1.1% (inactive); that for `CCN(CC)C(=O)Cn1cc(C=C2C(=O)N(C)C(=O)N(C)C2=O)c2ccccc21` was 9.3% (inactive). As to `COCCNC(=O)Cn1cc(C=C2C(=O)NC(=O)NC2=O)c2ccccc21`, the inhibition (at 20 µM) is 43.1% (inactive). On the same count and under the same terms, the value for `Cc1ccc(-n2c(O)c(C=NC3CCCC3)c(=O)[nH]c2=O)c(C)c1` was 2.6% (inactive); that for `Cc1cc(/C=C2\C(=O)NC(=O)N(c3ccccc3)C2=O)c(C)n1-c1ccc(C(=O)O)c(Cl)c1` was 9.8% (inactive). Turning to `COc1ccc(CCNCc2cccn2C)cc1`, the inhibition (at 20 µM) was -1.8% (inactive).

Consider `CN1CCN(c2ccccc2N)CC1`, for which, where the note is “at 20 µM”, the inhibition is 1.6% (inactive). In the case of `O=C(Cn1cc(C=C2C(=O)NC(=O)NC2=O)c2ccccc21)NCC1CCCO1` (centres undefined), the inhibition (at 20 µM) is 61.4% (active) and the inhibition under setting [1] was found to be 112%. Take `CCOP(=O)(OCC)C(NC(=O)C(C)C)C(Cl)(Cl)Cl` (centres undefined): where the note is “at 20 µM”, the inhibition is 0.1% (inactive). In the case of `CCOC(=O)Cn1cc(C=C2C(=O)N(C)C(=O)N(C)C2=O)c2ccccc21`, the inhibition by setting is: (at 20 µM) 58.4% (active); under setting [1], 149%.

On to `CC(Cc1ccccc1)[n+]1cc(/N=C(\[O-])Nc2ccccc2)on1` (centres undefined), for which the inhibition (at 20 µM) is -1.8% (inactive). Still for that read-out and setting: under `O=C1N(c2cccc(Cl)c2)C(c2cccnc2)N2CCCN12` (centres undefined) stands -0.5% (inactive); under `O=C(O)Cn1cc(C=C2C(=O)NC(=O)NC2=O)c2ccccc21`, 4.8% (inactive). With `CC(C)n1c(=O)c(C=Nc2ccc(F)cc2)c(O)n(Cc2ccco2)c1=O`, the inhibition (at 20 µM) is 0.1% (inactive). Consider `CC(=O)c1ccc2c(c1)C1C(Cl)C(Sc3ccccc3[N+](=O)[O-])CC1C(C(=O)O)N2` (centres undefined), for which the inhibition is 54.5% (inactive) (at 20 µM) and 1.3% under setting [1]. Consider `CC1=C(C(=O)O)N2C(=O)C(NC(=O)Cc3ccccc3)C2SC1` (centres undefined), for which the inhibition (at 20 µM) is 3.3% (inactive).

On to `COCCNC(=O)Cn1cc(/C=C2\C(=O)NC(=O)N(c3cccc(C)c3C)C2=O)c2ccccc21`, for which the inhibition was 90.2% (active) (at 20 µM) and 50.7% under setting [1]. With `CCOC(=O)C1CCN(Cc2ccc(Cl)nc2)CC1`, the inhibition (at 20 µM) is -0.9% (inactive). Same read-out and setting: under `CCN1C(=O)NC(=O)/C(=C\c2cn(CC(=O)N3CCCCC3)c3ccccc23)C1=O` stands 92.7% (active); under `CCC(=O)c1cn(Cc2ccccc2)c2ccccc12`, -1.1% (inactive). Still for that read-out and setting: under `O=C(O)c1ccc(N=Cc2c(O)[nH]c(=O)[nH]c2=O)cc1` stands 15.8% (inactive). For `CC(C)n1c(=O)c(C=Nc2ccc(Br)cc2)c(O)n(Cc2ccco2)c1=O`, under “at 20 µM”, the inhibition was 66.2% (active). In the case of `CCOC(=O)c1c(C)c(P(=S)(N2CCOCC2)N2CCOCC2)n(C)c1C`, the inhibition (at 20 µM) was -1.8% (inactive). For `CCC1CCCCN1P(=O)(c1ccc(C)o1)C(C)(C)C` (centres undefined), the inhibition (at 20 µM) is 5.9% (inactive).

Take `CC1Oc2cc3c(-c4c(O)cc(O)c5c(O)c6c(cc45)OC(C)C(C)C6=O)c(O)cc(O)c3c(O)c2C(=O)C1C` (centres undefined): the inhibition (at 20 µM) is 54.2% (active). Regarding `COC(=O)Cn1cc(C=C2C(=O)N(C)C(=O)N(C)C2=O)c2ccccc21`, the inhibition was 118% (active) (at 20 µM) and 98.7% under setting [1].

`COC(=O)N(C)c1ccc(C(O)(C(=O)OC)C(F)(F)F)cc1` (centres undefined): the inhibition (at 20 µM) is 0% (inactive). On the same count and under the same terms, the value for `CCn1nc(-c2cccs2)nc2c(=O)n(C)c(=O)nc1-2` was 1.6% (inactive); that for `O=P(/C(=N/O)N1CCOCC1)(N1CCOCC1)N1CCOCC1` was 2.4% (inactive). Take `COc1ccc(C(=O)CC2(CC(=O)c3ccc(OC)cc3)C(=O)N(C)C(=O)N(C)C2=O)cc1`: the inhibition (at 20 µM) is 3.7% (inactive). In the case of `CC/C(=N\NC(=O)c1ccccc1O)c1c(O)n(C2CCCCC2)c(=O)[nH]c1=O`, the inhibition was 51.3% (inactive) (at 20 µM) and 46.2% under setting [1]. In the case of `O=C1NC(=O)[C@]2(Cc3ccccc3N3CCN(c4ccccc4)CC32)C(=O)N1Cc1ccccc1` (some centres undefined), under “at 20 µM”, the inhibition was 1.5% (inactive). Regarding `O=C(NCc1ccccn1)c1ccccc1Cl`, where the note is “at 20 µM”, the inhibition is -1.3% (inactive). On to `CCc1cc(=O)oc2c(C)c(OCC(=O)N3C[C@H]4C[C@@H](C3)c3cccc(=O)n3C4)ccc12`, for which the inhibition (at 20 µM) was 1.3% (inactive). Still for that read-out and setting: the value for `COCCNC(=O)Cn1cc(/C=C2\C(=O)NC(=O)N(c3ccccc3F)C2=O)c2ccccc21` was 159% (inactive). The same measure, in the same setting: the value for `O=C(C1c2ccccc2C(=O)N2CCc3ccccc3C12)N1CCC2(CC1)OCCO2` (centres undefined) was -2.3% (inactive). The same measure, in the same setting: the value for `CC(C)(C)C(=O)c1cn(Cc2ccccc2)c2ccccc12` was -0.8% (inactive). As for `COC(=O)Cn1cc(C=C2C(=O)NC(=O)NC2=O)c2ccccc21`, under “at 20 µM”, the inhibition was 10% (inactive).

The record behind these values is PubChem BioAssay AID1986 (Sanford-Burnham Center for Chemical Genomics, 2009).
